Values joined by “and” are separate entries in the source; they are usually repeats but may differ in a detail not shown here. Identical values can stand only once. Records with an inconclusive call do not appear. Where a structure was tested more than once in an assay, its records may differ in their call. Active and inactive are the calls of the source. Rule for the calls: active = hit-call score of the fitted dose curve at least 0.9, where 1 is the maximum; inconclusive = response in the unintended direction; inactive = score below 0.9.
Experiment: TOX21_p53_BLA_p4_viability: Viability Assessment in the Tox21 HCT-116 p53 Agonism Beta-lactamase Assay, Phase 4 (AID 2283597);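 note: hits lower the luminescence signal meaning cytotoxicity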
Text: TOX21_p53_BLA_p4 is a cell-based, single-readout assay that uses HCT116, a human intestinal cell line, […] in a 1536-well plate.TOX21_p53_BLA_p4_viability is an assay readout measuring cellular ATP content and detected with CellTiter-Glo Luciferase-coupled ATP quantitation.TOX21_p53_BLA_p4_viability used a type of viability reporter where loss-of-signal activity can be used to understand changes in the cell viability. Furthermore, this assay endpoint can be referred to as a secondary readout, because this assay has produced multiple assay endpoints where this one serves a viability function. To generalize the intended target to other relatable targets, this assay endpoint is annotated to the cell cycle intended target family, where the subfamily is cytotoxicity.
Thawing Method: Place 14 mL of pre-warmed thaw medium into a 15 mL of conical tub. Remove the vial of cells to be thawed from liquid nitrogen and thaw rapidly by placing at 37C in a water bath with gentle agitation for 1-2 minutes. Decontaminate the vial by wiping with 70% ethanol before opening in a biological safety cabinet. Transfer the vial contents drop-wise into 14 mL of thaw medium in a sterile 15-mL conical tub. Centrifuge cells at 900 rpm for 4 minutes and resuspend in thaw medium. Transfer contents to the T75 tissue culture flask containing Thaw Medium and place flask in a humidified 37C/5% CO2 incubator. Switch to growth medium at first passage.Propagation Method: Aspirate medium, rinse once in DPBS, add 0.25% Trypsin/EDTA and swirl to coat the cell evenly. Add an equal volume of Growth Medium to inactivate Trypsin after 2-3 minutes incubation at 37C. Centrifuge cells at 900 rpm for 4 minutes and resuspend in growth medium. Cell should be passage or fed at least twice a week.Assay Protocol: Harvest cells from culture in growth medium and resuspend in assay medium. 2.2 Dispense 4000 cells/5 uL/well into 1536-well black/clear bottom plates using a Multidrop dispenser. After the cells were incubated at 37C for 5 hours, 23 nL of compounds dissolved in DMSO were transferred to the assay plate by a PinTool resulting in a 217-fold dilution. Incubate the plates for 16 hours at 37C, 5% CO2. Add 1 uL of 6X LiveBLAzer FRET B/G (CCF4-AM) Substrate Mixture to each well using a BioRAPTR dispenser and incubate the plates at room temperature for 2 hours. Measure fluorescence intensity at 460 and 530 nm emission and 405 nm excitation by an Envision detector. Data is expressed as the ratio of 460nm/530nm emissions. Add 4 uL of Cell-titer Glo to each well using BioRAPTR and incubate the plates at room temperature for […]. For cell viability readout that measures cytotoxicity, 4 ul/well of CellTiter-Glo reagent was added into the assay plates using a Flying Reagent Dispenser. After 30 min incubation at room temperature, the luminescence intensity in the plates was measured using a ViewLux plate reader.

Row | Structure (SMILES) | outcome | AC50
1 | COC(C(=O)O)c1ccccc1 (stereo not given) | inactive | 
2 | BrC1CCC(Br)C(Br)CCC(Br)C(Br)CCC1Br (stereo not given) |  | 40.1 µM (active) and 19.6 µM (active)
3 | CCCCc1ccc(N)cc1 | inactive | 
4 | CCCCNC(=O)NS(=O)(=O)c1ccc(C)cc1 | inactive | 
5 | CCCCC/C=C/C=C/C=O | inactive | 75 µM (active)
6 | CNCCO | inactive | 
7 | CCCCCCCCCCCCCCCCCC(=O)OCC(CC)CCCC (stereo not given) | inactive | 
8 | CCCCO | inactive | 
9 | Nc1ccc(S(N)(=O)=O)cc1 | inactive | 
10 | CCCC1CCC(=O)O1 (stereo not given) | inactive | 
11 | CC1(C)C(=O)N(Br)C(=O)N1Cl | inactive | 
12 | CSc1nc(NC2CC2)nc(NC(C)(C)C)n1 | inactive | 
13 | CCCc1c(OCCCOc2ccc(OCC(=O)O)cc2)ccc(C(C)=O)c1O |  | 46.1 µM (active)
14 | N#Cc1ccccc1 | inactive | 
15 | CCCCCCCCCCCCCOS(=O)(=O)O |  | 70.8 µM (active)
16 | CC(C)(C)NC(N)=O | inactive | 
17 | CCCCCCCCCCC(CO)CCCCCCCC (stereo not given) | inactive | 
18 | CC(C)(C)c1cc(CCC(=O)NN)cc(C(C)(C)C)c1O | inactive | 
19 | CC(=O)OCCOC(C)=O | inactive | 

Row | Structure (SMILES) | outcome | AC50
20 | O=[N+]([O-])c1ccc(Nc2ccc(Nc3ccccc3)c(S(=O)(=O)O)c2)c([N+](=O)[O-])c1 | inactive | 
21 | CCC(=O)OCc1ccccc1 | inactive | 
22 | Nc1cccc(S(=O)(=O)c2cccc(N)c2)c1 | inactive | 
23 | CN1[C@@H]2CC(OC(=O)[C@H](CO)c3ccccc3)C[C@H]1[C@@H]1O[C@@H]12 (stereo not given in full) | inactive | 
24 | CC(C)c1ccc(C(C)C)cc1 | inactive | 
25 | C=CC(=O)OCC(O)COc1ccccc1 (stereo not given) |  | 48.2 µM (active)
26 | O=C1c2ccccc2C(=O)N1SC1CCCCC1 | inactive | 49.3 µM (active)
27 | C[C@H]1C[C@@H]2[C@H]([C@@H](O)C[C@@]3(C)[C@H]2CC[C@]3(O)C(=O)CO)[C@@]2(C)C=CC(=O)C=C12 | inactive | 
28 | COc1ccc(NC(=O)CC(C)=O)cc1 | inactive | 
29 | Clc1nc(C(Cl)(Cl)Cl)c(Cl)c(Cl)c1Cl | inactive | 
30 | Nc1cc([N+](=O)[O-])ccc1O | inactive | 
31 | O=C(O)COCCN1CCN(C(c2ccccc2)c2ccc(Cl)cc2)CC1 (stereo not given) | inactive | 
32 | O=Cc1ccc(Cl)c([N+](=O)[O-])c1 | inactive | 
33 | CCCCCCCCCCCCSC | inactive | 
34 | ClCCCl | inactive | 
35 | O=C(Cl)c1cccc(C(=O)Cl)c1 | inactive | 
36 | CCC(C)(O)CCC=C(C)C (stereo not given) | inactive | 
37 | O=C(O)CCCCCCCC(=O)O | inactive | 
38 | O=C(O)CCCCC1CCSS1 (stereo not given) | inactive | 

— PubChem BioAssay (EPA / NIEHS)
